From ChEMBL document CHEMBL4513135, “CO-ADD screening of IQOG CSIS (Spain) compounds”
“And” between values parts separate entries of the source, which are not always exact repeats. Equal values may be shown once. Entries with a potency or affinity are not part of this list.

How the values were obtained:
Klebsiella pneumoniae = settings: Concentration 32 ug.mL-1, ASSAY_TEST Inhibition of Bacterial Growth, detection method Absorption (OD600), MEDIA CAMHB, plate type 384well, NBS, CORNING #3640, time 18 hr
Candida albicans = settings: 32 ug/mL
Cryptococcus neoformans = settings: Concentration 32 ug.mL-1, ASSAY_TEST Inhibition of Fungal Growth, detection method Resazurin, Absorption (OD600-OD570), plate type 384well, NBS, CORNING #3640

Structure (SMILES) | Inhibition (Klebsiella pneumoniae) [%] | Inhibition (Candida albicans) | Inhibition (Cryptococcus neoformans) [%] | Inhibition (Klebsiella pneumoniae; 32 ug/mL) | Inhibition (Cryptococcus neoformans; 32 ug/mL)
C#CCN1CCc2nc3ncccc3c(N)c2C1.Cl | 8.58 | 2.69% | -56.71 | – | –
O=C(CBr)NCc1ccccc1 | 15.98 | 10.2% | 6.35 | – | –
C#CCN(C)Cc1cc2cc(OCCCC3CCN(Cc4ccc(OC(=O)N(C)C)c5ncccc45)CC3)ccc2n1C | 4.78 | 5.51% | -77.63 | – | –
CCOC(=O)C1=C(C)OC(=O)CC1c1ccccc1 (configuration not stated) | 8.11 | 4.72% | -25.58 | – | –
CC1CC(=O)Nc2nc3c(c(N)c21)CCCC3 (configuration not stated) | 14.16 | 2.93% | -54.55 | – | –
COc1ccc(C=C(C#N)C#N)cc1OC | 6.42 | 0.87% | -1.94 | – | –
N#CCC(=O)c1ccccc1 | 12.74 | 10.4% | -3.25 | – | –
[N-]=[N+]=NCC(=O)c1ccc(Br)cc1 | 7.99 | 3.1% | -9.49 | – | –
CCOC(=O)c1cn(Cc2ccccc2)c2ccccc12 | 3.42 | -1.33% | -2.24 | – | –
Cl.ClCCN1CCCC1 | 3.45 | 5.34% | -1.83 | – | –
N#CC(C#N)=Cc1ccc(Cl)cc1 | 17.25 | 0.02% | -1.11 | – | –
Cc1ccccc1C=C(C#N)C#N | -3.33 | -0.55% | -4.61 | – | –
Cc1nc(N)c(C#N)cc1C(=O)O | -3.56 | 1.23% | -34.98 | – | –
CCOC(=O)C1=C(OC)OC(=O)CC1c1ccccc1 (configuration not stated) | 18.96 | 1.67% | -58.88 | – | –
C#CCN1CCc2nc(N)c(C#N)c(-c3ccccc3)c2C1 | – | 1.84% and 1.59% | – | 13.26% and 8.28% | -44.69% and -39.47%
C#CCN1CCc2nc3nc(Cl)c(C#N)cc3c(N)c2C1 | 7.38 | 0.36% | -89.58 | – | –
COc1ccc2c(c1)cc(C[N+](C)(C)C)n2C.[I-] | 16.42 | 1% | -0.09 | – | –
CCOC(=O)C1=C(C)NC(=O)CC1c1ccccc1 (configuration not stated) | 18.92 | 2.43% | -58.04 | – | –
Nc1c2c(nc3c1C(c1ccccc1)CC(=O)N3)CCCC2 (configuration not stated) | 11.64 | 1% | -63.29 | – | –
COc1cc(C2C(C#N)=C(N)Oc3c2ccc2ccccc32)cc(OC)c1OC (configuration not stated) | 3.14 | -0.44% | -3.68 | – | –

Structure (SMILES) | Inhibition (Klebsiella pneumoniae) [%] | Inhibition (Candida albicans) | Inhibition (Cryptococcus neoformans) [%] | Inhibition (Klebsiella pneumoniae; 32 ug/mL) | Inhibition (Cryptococcus neoformans; 32 ug/mL)
NNCCCc1c[nH]c2ccccc12.O=C(O)/C=C/C(=O)O | 10.99 | 1.63% | 4.26 | – | –
Cc1ccc(C=C(C#N)C#N)cc1 | 9.23 | 0.34% | -5.46 | – | –
CNCc1cn(C)c2ccc(OC)cc12.Cl | 11.42 | 1.37% | -1.31 | – | –
Cl.ClCCN1CCCCC1 | 11.31 | 4.96% | -9.27 | – | –
C#CCN(C)Cc1cc2cc(OC(=O)N(C)C)ccc2n1C | -2.9 | 3.66% | -26.57 | – | –
OCC(Cc1cnc[nH]1)NCc1ccccc1 (configuration not stated) | 4.01 | 0.31% | 1.68 | – | –
O=C(N1[C@H]2CC[C@@H]1C(c1nnn[nH]1)C2)C(F)(F)F (some centres not stated) | 13.67 | 1.81% | -32.17 | – | –
C#CCN1CCc2nc3nc(OC)c(C#N)cc3c(N)c2C1 | 9.96 | 0.5% | -73.36 | – | –
CN1CC=C(c2cccn2C)CC1 | 7.84 | 3.67% | -4.6 | – | –
NNC(=O)c1cn(Cc2ccccc2)c2ccccc12 | 10.74 | 0.77% | 3.84 | – | –
Nc1c2c(nc3ccccc13)CCN(Cc1ccccc1)C2 | 4.75 | -0.35% | -78.39 | – | –
C#CCN(C)Cc1cc2cc(OCc3ccc(OC(=O)N(C)C)c4ncccc34)ccc2n1C | -0.57 | 1.92% | -64.25 | – | –
N#Cc1cc(C#N)c(N2C3CCC2CC3)nc1N | -5.68 | 3.02% | -1.32 | – | –
CCOC(=O)c1cc2cc(OC(=O)NC3CCN(Cc4ccccc4)CC3)ccc2[nH]1 | 1.99 | 0.56% | -41.14 | – | –
Cc1ccc(S(=O)(=O)N2[C@H]3CC[C@@H]2CC3)cc1 | 13.85 | 3.38% | -10.99 | – | –
NNC(=O)c1cccnc1 [NICOTINIC ACID HYDRAZIDE] | 3.91 | 1.56% | -4.91 | – | –
CN1CC=C(c2cccn2C)CC1.Cl | 8.46 | 3.38% | -2.75 | – | –
CCOc1nc2nc(C)c(C(=O)O)cc2c(-c2ccccc2)c1C#N | 7.3 | 1.34% | -54.07 | – | –
CN(C)C(=O)Oc1ccc(CCl)c2cccnc12 | 13.45 | 4.55% | -46.72 | – | –
